From PubChem BioAssay AID1159580 (chemical genetic matrix, 2015)
In all, about 5,500 compounds went through this assay and about 2,000 (36%) were called active. Inconclusive results (about 18%) are left out. Cut-off read from the data, not from the text of the source: active = normalized growth mostly below about 0.91 (no sharp cut-off); inconclusive = no clear call, values can overlap the other calls; inactive = mostly above about 0.92. Some of the results follow.

Test: chemical genetic growth profiling, strain panel (AID 1159580);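 note: tested at 20 µM; growth read once vehicle control cultures reached saturation at 30 °C; 1 = growth at the plate median or of vehicle wells; lower values mean less growth of the strain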
Conditions: growth OD

Measured: normalized growth

Cc1ccc(-c2cc(C(F)(F)F)nn2-c2ccc(S(N)(=O)=O)cc2)cc1
inactive: S. cerevisiae deletion strains, locus YJR075W, strain HOC1, stronger effect = lower value 1.02 | S. cerevisiae deletion strains, locus YKL009W, strain mrt4, stronger effect = lower value 0.965 | S. cerevisiae deletion strains, locus YKL068W, stronger effect = lower value 1 | S. cerevisiae deletion strains, locus YKL085W, strain MDH1 (second series), stronger effect = lower value 1 | S. cerevisiae deletion strains, locus YKL085W, strain MDH1, stronger effect = lower value 1 | S. cerevisiae deletion strains, locus YKL160W, strain elf1, stronger effect = lower value 1.03 | S. cerevisiae deletion strains, locus YKL190W, strain CNB1, stronger effect = lower value 0.999 | S. cerevisiae deletion strains, locus YKR001C, strain vps1, stronger effect = lower value 0.988 | S. cerevisiae deletion strains, locus YKR026C, strain gcn3, stronger effect = lower value 1.03 | S. cerevisiae deletion strains, locus YKR091W, strain srl3, stronger effect = lower value 1.02 | S. cerevisiae deletion strains, locus YLL001W, strain dnm1, stronger effect = lower value 1.03 | S. cerevisiae deletion strains, locus YLL026W, stronger effect = lower value 1.02 | S. cerevisiae deletion strains, locus YLL041C, strain sdh2, stronger effect = lower value 1.02 | S. cerevisiae deletion strains, locus YLR027C, strain aat2, stronger effect = lower value 1.02 | S. cerevisiae deletion strains, locus YLR039C, strain RIC1, stronger effect = lower value 0.967 | S. cerevisiae deletion strains, locus YLR058C, strain SHM2, stronger effect = lower value 0.998 | S. cerevisiae deletion strains, locus YLR102C, strain apc9, stronger effect = lower value 1.01 | S. cerevisiae deletion strains, locus YLR113W, strain HOG1, stronger effect = lower value 0.984 | S. cerevisiae deletion strains, locus YLR221C, strain rsa3, stronger effect = lower value 1.03 | S. cerevisiae deletion strains, locus YLR258W, strain gsy2, stronger effect = lower value 1.02 | S. cerevisiae deletion strains, locus YLR262C, strain YPT6 (second series), stronger effect = lower value 1.01 | S. cerevisiae deletion strains, locus YLR262C, strain YPT6, stronger effect = lower value 0.939 | S. cerevisiae deletion strains, locus YLR268W, strain sec22, stronger effect = lower value 1.08 | S. cerevisiae deletion strains, locus YLR320W, strain mms22, stronger effect = lower value 1.04 | S. cerevisiae deletion strains, locus YLR330W, strain CHS5, stronger effect = lower value 1 | S. cerevisiae deletion strains, locus YLR342W, strain FKS1 (second series), stronger effect = lower value 1.04 | S. cerevisiae deletion strains, locus YLR342W, strain FKS1, stronger effect = lower value 1.03 | S. cerevisiae deletion strains, locus YLR357W, strain rsc2, stronger effect = lower value 1.09 | S. cerevisiae deletion strains, locus YLR370C, strain arc18, stronger effect = lower value 1.03 | S. cerevisiae deletion strains, locus YLR371W, strain rom2, stronger effect = lower value 1.02 | S. cerevisiae deletion strains, locus YLR384C, strain iki3, stronger effect = lower value 1.02 | S. cerevisiae deletion strains, locus YLR418C, strain cdc73, stronger effect = lower value 1.01 | S. cerevisiae deletion strains, locus YML016C, strain PPZ1, stronger effect = lower value 0.989 | S. cerevisiae deletion strains, locus YML032C, strain rad52, stronger effect = lower value 1.05 | S. cerevisiae deletion strains, locus YML120C, strain ndi1, stronger effect = lower value 1.03 | S. cerevisiae deletion strains, locus YML124C, strain tub3, stronger effect = lower value 1.01 | S. cerevisiae deletion strains, locus YMR058W, strain fet3, stronger effect = lower value 1.03 | S. cerevisiae deletion strains, locus YMR078C, strain ctf18, stronger effect = lower value 1.02 | S. cerevisiae deletion strains, locus YMR125W, strain sto1, stronger effect = lower value 1.03 | S. cerevisiae deletion strains, locus YMR129W, stronger effect = lower value 1.02 | S. cerevisiae deletion strains, locus YMR205C, strain PFK2, stronger effect = lower value 1.04 | S. cerevisiae deletion strains, locus YMR223W, strain ubp8, stronger effect = lower value 0.999 | S. cerevisiae deletion strains, locus YMR231W, strain pep5, stronger effect = lower value 1.03 | S. cerevisiae deletion strains, locus YMR263W, strain SAP30, stronger effect = lower value 1.01 | S. cerevisiae deletion strains, locus YMR307W, strain GAS1, stronger effect = lower value 0.959 | S. cerevisiae deletion strains, locus YNL067W, strain RPL9B, stronger effect = lower value 1.02 | S. cerevisiae deletion strains, locus YNL071W, strain lat1, stronger effect = lower value 1.02 | S. cerevisiae deletion strains, locus YNL128W, strain TEP1, stronger effect = lower value 1.02 | S. cerevisiae deletion strains, locus YNL153C, strain GIM3, stronger effect = lower value 1.03 | S. cerevisiae deletion strains, locus YNL183C, strain NPR1, stronger effect = lower value 0.954 | S. cerevisiae deletion strains, locus YNL209W, strain ssb2, stronger effect = lower value 1.02 | S. cerevisiae deletion strains, locus YNL233W, strain BNI4, stronger effect = lower value 1.02 | S. cerevisiae deletion strains, locus YNL248C, strain rpa49, stronger effect = lower value 1.03 | S. cerevisiae deletion strains, locus YNL250W, strain rad50, stronger effect = lower value 1.02 | S. cerevisiae deletion strains, locus YNL271C, strain bni1, stronger effect = lower value 1.01 | S. cerevisiae deletion strains, locus YNL298W, strain CLA4, stronger effect = lower value 0.992 | S. cerevisiae deletion strains, locus YNL307C, strain MCK1, stronger effect = lower value 1 | S. cerevisiae deletion strains, locus YNL322C, strain KRE1 (second series), stronger effect = lower value 1.03 | S. cerevisiae deletion strains, locus YNL322C, strain KRE1, stronger effect = lower value 0.997 | S. cerevisiae deletion strains, locus YNR049C, strain mso1, stronger effect = lower value 1.03 | S. cerevisiae deletion strains, locus YNR052C, strain pop2, stronger effect = lower value 1.01 | S. cerevisiae deletion strains, locus YOL006C, strain TOP1, stronger effect = lower value 1 | S. cerevisiae deletion strains, locus YOL012C, strain htz1 0.962 | S. cerevisiae deletion strains, locus YOL147C, strain pex11, stronger effect = lower value 1.01 | S. cerevisiae deletion strains, locus YOR001W, strain rrp6, stronger effect = lower value 1.03 | S. cerevisiae deletion strains, locus YOR061W, strain CKA2, stronger effect = lower value 0.998 | S. cerevisiae deletion strains, locus YOR069W, strain VPS5, stronger effect = lower value 0.996 | S. cerevisiae deletion strains, locus YOR070C, strain gyp1, stronger effect = lower value 1.02 | S. cerevisiae deletion strains, locus YOR080W, strain dia2, stronger effect = lower value 1.05 | S. cerevisiae deletion strains, locus YOR083W, strain WHI5, stronger effect = lower value 1.02 | S. cerevisiae deletion strains, locus YOR106W, strain vam3, stronger effect = lower value 1.04 | S. cerevisiae deletion strains, locus YOR136W, strain idh2, stronger effect = lower value 1.01 | S. cerevisiae deletion strains, locus YOR144C, strain elg1, stronger effect = lower value 1.01 | S. cerevisiae deletion strains, locus YOR184W, strain ser1, stronger effect = lower value 1.01 | S. cerevisiae deletion strains, locus YOR231W, strain MKK1, stronger effect = lower value 0.968 | S. cerevisiae deletion strains, locus YOR265W, strain rbl2, stronger effect = lower value 1.01 | S. cerevisiae deletion strains, locus YOR270C, strain vph1, stronger effect = lower value 1.07 | S. cerevisiae deletion strains, locus YOR290C, strain snf2, stronger effect = lower value 1.03 | S. cerevisiae deletion strains, locus YOR316C, strain cot1, stronger effect = lower value 1.01 | S. cerevisiae deletion strains, locus YPL051W, strain arl3, stronger effect = lower value 1.02 | S. cerevisiae deletion strains, locus YPL055C, strain LGE1, stronger effect = lower value 0.986 | S. cerevisiae deletion strains, locus YPL078C, strain atp4, stronger effect = lower value 1.02 | S. cerevisiae deletion strains, locus YPL106C, strain sse1, stronger effect = lower value 1.04 | S. cerevisiae deletion strains, locus YPL240C, strain hsp82, stronger effect = lower value 1.02 | S. cerevisiae deletion strains, locus YPL241C, strain CIN2, stronger effect = lower value 0.995 | S. cerevisiae deletion strains, locus YPL256C, strain CLN2, stronger effect = lower value 0.96 | S. cerevisiae deletion strains, locus YPR119W, strain clb2, stronger effect = lower value 1.01 | S. cerevisiae deletion strains, locus YPR141C, strain kar3, stronger effect = lower value 1 | S. cerevisiae deletion strains, locus YPR163C, strain tif3, stronger effect = lower value 1.02 | S. cerevisiae deletion strains, locus YPR167C, strain met16, stronger effect = lower value 1.01 | S. cerevisiae deletion strains, strain wtn01, stronger effect = lower value 1.03 | S. cerevisiae strains, strain wild type, stronger effect = lower value 0.996
